High-throughput results (PubChem BioAssay)
Rows were chosen to be rich in hits. Some 21% of all compounds tested hit in one or more screens of this group.
Cycloheximide cs: counter-screen for Shiga toxin inhibitors: cycloheximide protein synthesis inhibition; cell reporter, cycloheximide protein synthesis inhibition counterscreen; max response, %; hit rate 12% among 300,000; AID 2314; in the data active = max response mostly above about 13%, no sharp cut-off; inactive = mostly below about 14%; note: read at 38.3 µM for the half of the compounds with a filed dose
Pf growth 48h: P. falciparum growth inhibition at 48 hours (one generation); P. falciparum luciferase growth in erythrocytes, 48 h; Potency, µM (top dose mostly 28.7 µM), actives largely listed as inhibitors; hit rate 5.9% among 310,000; AID 504832
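A one-generation exposure of luciferase-tagged malaria parasites in RPMI 1640/Albumax erythrocyte culture, 37 C and 5% CO2. Inhibition is inferred from decreased luminescence after adding detection reagent.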
Shiga inhibitor: blocks Shiga toxin action in Vero cells | Vero cells, Shiga toxin protein synthesis inhibition reporter | hit rate 9.2% among 290,000 | inhibition, % at 38.7 µM; in the data active = inhibition mostly above about 28%, no sharp cut-off; inactive = mostly below about 43%
Pf growth 96h: inhibits malaria parasite growth, 96 h | P. falciparum luciferase reporter growth, 96 h | Potency, µM (doses to about 28.7 µM), usual class: inhibitors | hit rate 6.9% among 320,000
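96 h incubation, 37 C, 5% CO2, of luciferase-reporter P. falciparum-infected RBCs (2% hematocrit, 0.05% parasitemia final) with test compounds; endpoint luminescence.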
Hits are given with their value; . = inactive; ? = inconclusive; / = no result shown; [ ] = another dose, or the depositor's remark. Unless noted, calls come from the whole dose curve; as a rule, active = well fitted inhibition curve with a large enough effect; inconclusive = small, poorly fitted or top-dose-only effect, or another doubt; inactive = no such curve, though single readings can be large or run the other way.

SMILES	Cycloheximide cs	Pf growth 48h	Shiga inhibitor	Pf growth 96h
OC[C@@H]1O[C@H](OC2[C@@H](O)[C@@H](O)[C@@H](O)O[C@@H]2CO)[C@H](O)[C@@H](O)[C@@H]1OC1O[C@H](CO)[C@@H](O)[C@H](O)[C@@H]1O (stereo partly drawn)	.	/	.	/
O=C(c1ccc(NS(=O)(=O)c2ccc(Cl)c(Cl)c2)cc1)N1CCOCC1	/	?	/	.
CC(=O)Nc1ccc(S(=O)(=O)N2CCN(CCCOc3ccccc3Cl)CC2)cc1	.	/	.	6.57µM
COc1ccc(/C=C2/S/C(=N/S(=O)(=O)Cc3ccccc3)NC2=O)cc1OC	.	?	.	12µM
CC1=C(C(=O)NC2CCCc3c2cnn3-c2cccc(C)c2C)OCCO1 (stereo not drawn)	.	?	.	.
O=C(Nc1cccn2ncnc12)C(F)(F)F	.	.	.	.
O=C(Cc1ccc(Cl)cc1)Nc1cc(S(=O)(=O)N2CCOCC2)ccc1N1CCCC1	.	.	.	.
COc1ccc(C2c3[nH]c4ccccc4c3C[C@H]3C(=O)N(c4ccccc4C(=O)N4CCC[C@@H]4C(=O)O)C(=O)N23)cc1 (stereo partly drawn)	/	11.7µM	/	?
O=C(CN(Cc1ccccc1Cl)C(=O)c1csnn1)NC1CCCC1	.	.	.	.
COc1cccc(C(C(=O)NCC2CCCO2)N(C(=O)Cn2nnc3ccccc32)c2ccccc2C(C)=O)c1OC (stereo not drawn)	.	?	.	.
COc1ccc(-n2c(C)c(C(C)=O)c(C(C)=O)c2C)cc1	.	.	.	/
COc1ccc(-c2cn3cccnc3n2)cc1NC(=O)c1cc(OC)c(OC)c(OC)c1	.	.	.	?
CC(C)C1Cc2c(sc(NC(=S)NC(=O)c3ccccc3)c2C#N)CO1 (stereo not drawn)	.	.	.	.
COc1ccc(-c2ccc(=O)n(Cc3ccc([N+](=O)[O-])cc3)n2)cc1	.	.	.	.
O=C(Cc1ccccc1)NCCSCc1ccccc1	19	.	.	.
O=C(c1ccco1)N1N=C2CCCCCC2C1(O)C(F)(F)F (stereo not drawn)	.	.	.	.
CCCCCCCCNC(=O)c1ccc(C)cc1	.	.	.	.
COc1cc2c(cc1NC(=O)CCC(=O)O)oc1ccccc12	.	.	.	?
CC(C)CN1CCN(Cc2cn(C)c3ccccc23)CC1CCO (stereo not drawn)	.	.	.	?
CCN(c1ccccc1)S(=O)(=O)c1c(C)noc1C	/	?	/	.
CCOC(=O)c1cnc2c(-c3ccc(Cl)cc3)c(C)nn2c1N	.	.	.	9.3µM
CCOc1ccc(NC(=O)CSc2nnnn2C2CCCC2)cc1	.	.	.	.
COc1ccc(OC)c2sc(N3CCCCC3)nc12	36	.	66	.
O=C(CCSc1ccccc1)N1CCCC1	46	.	79	.
COc1ccc(S(=O)(=O)NCCC(C)C)cc1C	.	/	.	.
SMILES	Cycloheximide cs	Pf growth 48h	Shiga inhibitor	Pf growth 96h
O=C1OC(C(=O)Nc2ccccc2)Cc2ccccc21 (stereo not drawn)	40.9	.	64.1	.
COc1ccccc1CNC(=O)CCCNC(=O)Cn1cnc2sc(C)c(C)c2c1=O	.	.	.	?
CC(C)n1ncc(N2CCOCC2)c(Cl)c1=O	14	.	.	.
O=C(COC(=O)c1ccc(F)c(S(=O)(=O)N2CCOCC2)c1)Nc1ccc2c(c1)OCO2	/	.	/	.
O=C(C1CCC1)N(CCc1ccccc1)Cc1nc2ccccc2c(=O)[nH]1	.	?	.	.
CCN(C(=O)c1ccccc1)c1ccc([N+](=O)[O-])cc1	.	?	.	8.28µM
COc1ccc(OC)c(NC(=O)c2ccc3c(c2)OCO3)c1	23.9	.	/	?
Cc1ccc(CC(=O)O/N=C(\N)c2ccccn2)cc1	81.9	.	83.7	.
CC(=O)c1cccc(NC(=O)CCOc2ccccc2)c1	25	.	51	.
COc1cccc2oc3cc(C#Cc4ccccn4)ccc3c(=O)c12	27.2	.	35.3	?
Cc1c(C(=O)c2ccccc2C(=O)O)sc2ccccc12	.	.	.	.
Cc1ccccc1OCC(=O)NNC(=O)CCc1ccccc1	.	.	.	?
Cc1noc(C)c1C(=O)N1CCC(Cc2ccccc2)CC1	.	.	.	/
CC(C)(C)C(=O)NC(=S)NNC(=O)C(c1ccccc1)c1ccccc1	.	13.1µM	.	?
O=[N+]([O-])c1ccc(S(=O)(=O)N(CCCN2CCOCC2)Cc2cccs2)cc1	.	.	.	?
Cc1cc(C)n(-c2c(C)[nH]c3ccccc23)n1	.	?	.	9.3µM
CN(c1ccc(C(=O)Nc2ccccc2C(F)(F)F)cc1)S(C)(=O)=O	.	.	41	?
S=C(NC1CCCCC1)N1CCc2[nH]c3ccccc3c2C1	.	?	44	?
C=C1c2cc(C)ccc2NC(=O)N1c1ccccc1	.	.	.	.
COC(=O)[C@H](CC(C)C)NC(=O)Nc1ccc2c(c1)OCCO2	33	.	93	?
CN(C)CCN(C(=O)c1ccc(S(=O)(=O)N(C)C)cc1)c1nc2cc3c(cc2s1)OCCO3	22.3	.	.	.
O=C(CCc1ccccc1)OCCN1CCOCC1	.	.	.	10µM
CCOc1ccc(N2CC(C(=O)N3CCc4ccccc43)CC2=O)cc1 (stereo not drawn)	.	.	.	.
CN1CCN(C(=O)c2ccccc2-c2ccccc2C(=O)O)CC1	.	/	.	/
CCCc1cc(C(=O)N2CCC(n3nccc3NC(=O)c3ccc(OC)cc3)CC2)no1	21	.	22	.
SMILES	Cycloheximide cs	Pf growth 48h	Shiga inhibitor	Pf growth 96h
CC(=O)Nc1ccc(S(=O)(=O)NCCC(=O)OCC(=O)N2CCN(C(=O)c3ccco3)CC2)cc1	.	.	.	.
CC1(c2ccc(Cl)cc2)NC(=O)N(CC(=O)Nc2cccnc2Cl)C1=O (stereo not drawn)	/	.	/	.
O=C(CSc1nc2ncccc2[nH]1)NCc1ccccc1	16	.	.	.
COC(=O)c1c(NC(=O)CCCOc2cccc(C)c2)sc2c1C(C(=O)OC)CC2 (stereo not drawn)	.	/	.	/
CC(C)(C)c1ccc(/C=N/N2CCN(c3ccccn3)CC2)cc1	.	?	.	.
Cc1ccc(C)c2nc3sc(C(=O)N4CCOCC4)c(N)c3cc12	27	.	58	.
Cc1ccc(/C=N/N2C(=O)C3C(C2=O)C2C=CC3C23CC3)o1 (stereo not drawn)	18	.	.	.
